# Reference: the supplement of paper PMC8728848
# The sample as a whole holds a higher share of the strongest signals than the screen did.
# B1: AICL (Homo sapiens), Q92478 (protein)
# chain: MMTKHKKCFIIVGVLITTNIITLIVKLTRDSQSLCPYDWIGFQNKCYYFSKEEGDWNSSKYNCSTQHADLTIIDNIEEMNFLRRYKCSSDHWIGLKMAKNRTGQWVDGATFTKSFGMRGSEGCAYLSDDGAATARCYTERKWICRKRIH
# Legend:
# Assay in all cases: glycan array binding signal (z-score within array); higher = stronger binding
# Conditions in all cases: glycan notation: IUPAC condensed, linker removed
# [1] = target: Fuc(a1-2)Gal(b1-4)[Fuc(a1-3)]GlcNAc(b1-3)Gal(b1-4)[Fuc(a1-3)]GlcNAc
# How it was run: (§1)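 Arrays were curated from the Consortium for Functional Glycomics database, 3228 in total, and kept only where the protein sequence was available. Binding is expressed as a within-array Z-score. This score was averaged across arrays of the same protein sequence at different concentrations or buffers and across linkers, and negative values can be read as non-binding.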
# [2] = target: Fuc(a1-2)[Gal(a1-3)]Gal
# How it was run: as §1
# [3] = target: Fuc(a1-2)[GalNAc(a1-3)]Gal(b1-4)Glc
# How it was run: as §1
# [4] = target: Fuc(a1-3)[Gal(b1-4)]GlcNAc
# How it was run: as §1
# [5] = target: Fuc(b1-3)GlcNAc
# How it was run: as §1
# [6] = target: Gal(a1-3)Gal
# How it was run: as §1
# [7] = target: Gal(b1-3)[Neu5Ac(a2-6)]GalNAc
# How it was run: as §1
# [8] = target: Gal(b1-3)[Neu5Ac(a2-6)]GlcNAc(b1-6)Gal(b1-4)Glc
# How it was run: as §1
# [9] = target: Gal(b1-4)GlcNAc(b1-3)Gal(b1-4)GlcNAc
# How it was run: as §1
# [10] = target: Gal3S6S(b1-4)GlcNAc6S
# How it was run: as §1
# [11] = target: GalNAc(b1-3)Gal(a1-4)Gal(b1-4)GlcNAc
# How it was run: as §1
# [12] = target: GalNAc(b1-4)GlcNAc
# How it was run: as §1
# [13] = target: Glc(b1-6)Glc
# How it was run: as §1
# [14] = target: GlcA(b1-3)Gal
# How it was run: as §1
# [15] = target: GlcA(b1-6)Gal
# How it was run: as §1
# [16] = target: GlcNAc(b1-3)Gal
# How it was run: as §1
# [17] = target: GlcNAc(b1-3)Gal(b1-4)GlcNAc(b1-3)Gal(b1-4)GlcNAc
# How it was run: as §1
# [18] = target: Kdn(a2-3)Gal(b1-4)GlcNAc
# How it was run: as §1
# [19] = target: Man(b1-4)GlcNAc
# How it was run: as §1
# [20] = target: Neu5Ac(a2-3)Gal(b1-3)[Fuc(a1-4)]GlcNAc
# How it was run: as §1
# [21] = target: Neu5Ac(a2-3)Gal(b1-4)GlcNAc(b1-3)Gal(b1-4)GlcNAc(b1-3)Gal(b1-4)GlcNAc
# How it was run: as §1
# [22] = target: Neu5Ac(a2-3)[GalNAc(b1-4)]Gal(b1-4)GlcNAc
# How it was run: as §1
# [23] = target: Neu5Ac(a2-8)Neu5Ac
# How it was run: as §1
# [24] = target: Neu5Gc(a2-3)Gal(b1-3)[Fuc(a1-4)]GlcNAc
# How it was run: as §1
# [25] = target: Neu5Gc(a2-3)Gal(b1-4)GlcNAc
# How it was run: as §1
# [26] = target: Neu5Gc(a2-6)Gal(b1-4)GlcNAc
# How it was run: as §1
binder,measurement,setting,value
B1,glycan array binding signal (z-score),[1],-0.049
same,glycan array binding signal (z-score),[2],-0.508
same,glycan array binding signal (z-score),[3],-0.265
same,glycan array binding signal (z-score),[4],-0.169
same,glycan array binding signal (z-score),[5],-0.469
same,glycan array binding signal (z-score),[6],-0.224
same,glycan array binding signal (z-score),[7],-0.085
same,glycan array binding signal (z-score),[8],-0.359
same,glycan array binding signal (z-score),[9],-0.439
same,glycan array binding signal (z-score),[10],5.26
same,glycan array binding signal (z-score),[11],-0.363
same,glycan array binding signal (z-score),[12],-0.322
same,glycan array binding signal (z-score),[13],-0.395
same,glycan array binding signal (z-score),[14],5.65
same,glycan array binding signal (z-score),[15],4.6
same,glycan array binding signal (z-score),[16],-0.329
same,glycan array binding signal (z-score),[17],-0.374
same,glycan array binding signal (z-score),[18],2.06
same,glycan array binding signal (z-score),[19],-0.401
same,glycan array binding signal (z-score),[20],-0.312
same,glycan array binding signal (z-score),[21],-0.415
same,glycan array binding signal (z-score),[22],-0.3
same,glycan array binding signal (z-score),[23],0.384
same,glycan array binding signal (z-score),[24],-0.323
same,glycan array binding signal (z-score),[25],0.329
same,glycan array binding signal (z-score),[26],-0.267
